The source made the active and inactive calls.
Legend:
[1] = tested on: Human papillomavirus type 1a protein E7 (residues 44-93); test: small molecules binding HPV E7 44-93 – biochemical, small-molecule microarray, residues 44-93, 635 nm fluorescence, primary screen (AID 1108); details: fluorescence 635 nm, higher = more signal;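 also: E7 fragment applied at 1 µg/mL in TBST for 1 h at 4 C; score combines spot fluorescence with its signal to noise ratio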
[2] = hepatitis C replication reporter changes, two-sided – Huh7 cells, luciferase reporter, HCV replication inhibitor project, primary screen (AID 1109); details: Huh7 HCV replicon luciferase reporter, 48 h; higher = more signal;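 also: huh7 hepatoma cells harbouring a luciferase neomycin HCV replicon reporter; luciferase luminescence as measure of HCV replicon replication; test concentration not given here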
[3] = molecular target: Left-right determination factor 2 (Homo sapiens) (UniProt O00292); test: small molecules binding LEFTY2 protein – biochemical, small-molecule microarray, 635 nm fluorescence scan, primary screen (AID 1110); details: higher = more signal
Left-right determination factor 2 (Homo sapiens), sequence (O00292 whole entry, looked up): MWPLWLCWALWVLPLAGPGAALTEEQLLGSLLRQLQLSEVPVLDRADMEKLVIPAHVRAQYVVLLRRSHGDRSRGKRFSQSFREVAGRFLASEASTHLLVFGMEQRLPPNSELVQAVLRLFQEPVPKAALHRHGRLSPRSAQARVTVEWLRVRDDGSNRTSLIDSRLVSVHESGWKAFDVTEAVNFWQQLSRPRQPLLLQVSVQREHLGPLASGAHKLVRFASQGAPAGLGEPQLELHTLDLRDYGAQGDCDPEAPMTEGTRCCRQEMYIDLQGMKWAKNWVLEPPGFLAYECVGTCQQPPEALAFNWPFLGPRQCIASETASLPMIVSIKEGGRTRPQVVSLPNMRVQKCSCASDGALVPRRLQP

[4] = molecular target: Calmodulin-1 (Homo sapiens) (UniProt P0DP23); test: small molecules binding calmodulin-1 with EGTA – biochemical, small-molecule microarray, Cy5-labelled CALM1, profiling panel (AID 1111); details: Cy5-CALM1 binding fluorescence, higher = more signal;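 also: labelled calmodulin applied in Tris saline Tween buffer holding calcium plus EGTA and DTT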
[5] = molecular target: Calmodulin-1 (Homo sapiens) (UniProt P0DP23); test: small molecules binding Ca-loaded calmodulin-1 – biochemical, small-molecule microarray, Cy5-labelled CALM1, plus calcium, artefact control for SMM control-protein annotation, profiling panel (AID 1112); details: Cy5-CALM1 binding fluorescence, higher = more signal;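 also: score merges spot fluorescence with signal to noise from triplicate slides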
[6] = probe aWnt5a binding to arrayed compounds – biochemical, biotinylated probe, 635/667 nm fluorescence, primary screen (AID 1113); details: small-molecule microarray, higher = more signal;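 also: score merges 667 nm fluorescence intensity with signal-to-noise per printed feature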
[7] = probe aShh binding to arrayed compounds – biochemical, biotinylated probe, 635/667 nm fluorescence, primary screen (AID 1114); details: small-molecule microarray, higher = more signal;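 also: probe is biotin-labelled aShh protein from a stem cell growth factor screen; measures binding of labelled protein to compounds printed on the slide; score merges feature fluorescence at 667 nm with signal-to-noise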
[8] = probe aNog binding to arrayed compounds – biochemical, biotinylated probe, 635/667 nm fluorescence, primary screen (AID 1115); details: small-molecule microarray, higher = more signal;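 also: probe is biotinylated aNog protein used at 0.15 µg/mL for 1 h at 4 C; z-score combines 667 nm fluorescence of each spot with its signal to noise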
[9] = molecular target: Torsin-1A-interacting protein 1 (Homo sapiens) (UniProt Q5JTV8); test: compound microarray binding of lysate hLAP1 – cell lysate, small-molecule microarray, COS7 lysate, 635/667 nm fluorescence, primary screen (AID 1116); details: 635 nm fluorescence, higher = more signal
Torsin-1A-interacting protein 1 (Homo sapiens), sequence (Q5JTV8 whole entry, looked up): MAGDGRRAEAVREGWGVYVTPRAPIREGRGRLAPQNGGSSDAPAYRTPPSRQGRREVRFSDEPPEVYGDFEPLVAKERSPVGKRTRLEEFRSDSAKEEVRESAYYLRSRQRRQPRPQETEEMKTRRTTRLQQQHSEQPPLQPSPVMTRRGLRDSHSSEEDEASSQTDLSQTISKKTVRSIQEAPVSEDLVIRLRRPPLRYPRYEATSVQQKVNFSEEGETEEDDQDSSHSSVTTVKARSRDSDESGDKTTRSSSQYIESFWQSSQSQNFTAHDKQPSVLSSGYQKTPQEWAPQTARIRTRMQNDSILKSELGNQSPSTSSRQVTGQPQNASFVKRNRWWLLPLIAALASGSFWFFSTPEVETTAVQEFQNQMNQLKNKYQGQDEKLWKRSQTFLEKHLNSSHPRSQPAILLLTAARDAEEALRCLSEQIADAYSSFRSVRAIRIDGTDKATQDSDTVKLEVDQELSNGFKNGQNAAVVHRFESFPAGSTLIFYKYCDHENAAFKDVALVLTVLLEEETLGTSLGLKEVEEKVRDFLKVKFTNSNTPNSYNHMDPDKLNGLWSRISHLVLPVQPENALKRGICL

[10] = molecular target: Alpha-bungarotoxin (Bungarus multicinctus) (UniProt P60615); test: compounds binding labelled alpha-BTX control protein – biochemical, small-molecule microarray, Alexa647 label, 635/667 nm fluorescence, artefact control for SMM control protein annotation, profiling panel (AID 1117); details: alpha-BTX-A647 binding fluorescence, higher = more signal
Alpha-bungarotoxin (Bungarus multicinctus), sequence (P60615 whole entry, looked up): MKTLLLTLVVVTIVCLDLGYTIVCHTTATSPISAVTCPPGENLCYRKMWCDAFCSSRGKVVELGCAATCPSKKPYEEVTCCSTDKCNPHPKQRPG

[11] = molecular target: Albumin (Bos taurus) (UniProt P02769); test: compounds binding labelled BSA control protein – biochemical, small-molecule microarray, Alexa647 label, 635/667 nm fluorescence, artefact control for SMM control protein annotation, profiling panel (AID 1118); details: BSA-A647 binding, fluorescence 635 nm, higher = more signal;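 also: score merges 667 nm emission intensity and signal-to-noise per printed compound spot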
Albumin (Bos taurus), sequence (P02769 whole entry, looked up): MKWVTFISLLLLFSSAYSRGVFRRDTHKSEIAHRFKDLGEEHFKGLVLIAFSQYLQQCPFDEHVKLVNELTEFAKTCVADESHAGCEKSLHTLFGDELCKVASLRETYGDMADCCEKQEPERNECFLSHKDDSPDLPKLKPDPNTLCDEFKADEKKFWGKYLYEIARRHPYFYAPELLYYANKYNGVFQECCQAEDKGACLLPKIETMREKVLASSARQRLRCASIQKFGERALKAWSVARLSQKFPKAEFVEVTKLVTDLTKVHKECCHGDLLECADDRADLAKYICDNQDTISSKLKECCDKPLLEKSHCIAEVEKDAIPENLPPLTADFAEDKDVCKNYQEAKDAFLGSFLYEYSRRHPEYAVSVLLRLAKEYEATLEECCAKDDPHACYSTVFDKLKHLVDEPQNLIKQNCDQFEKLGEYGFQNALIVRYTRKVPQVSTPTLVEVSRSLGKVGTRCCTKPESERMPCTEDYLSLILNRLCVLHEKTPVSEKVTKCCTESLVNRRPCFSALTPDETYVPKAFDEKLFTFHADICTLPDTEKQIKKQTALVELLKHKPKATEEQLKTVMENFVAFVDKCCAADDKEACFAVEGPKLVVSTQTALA

[12] = probe aXIP binding to arrayed compounds – biochemical, NeuroSMM set, 635/667 nm fluorescence, primary screen (AID 1119); details: small-molecule microarray, higher = more signal, called active from +8 up or from −8 down;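 also: probe is the protein aXip251-270 applied at 1 µg/mL to compound-printed slides; binding of probe to printed compounds measured as 667 nm fluorescence plus signal to noise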
[13] = probe aNOTCH3 binding on compound microarray – biochemical, small-molecule microarray, 635/667 nm fluorescence, primary screen (AID 1120); details: higher = more signal;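 also: probe is a biotin-tagged antibody raised against NOTCH3 rather than NOTCH3 protein; score merges spot fluorescence near 667 nm with spot signal to noise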
[14] = probe aNOTCH2 binding on compound microarray – biochemical, small-molecule microarray, 635/667 nm fluorescence, primary screen (AID 1121); details: higher = more signal;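 also: score merges feature fluorescence read at 667 nm with its signal to noise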
[15] = molecular target: Carbonic anhydrase 2 (Homo sapiens) (UniProt P00918); test: compounds binding carbonic anhydrase 2 – biochemical, small-molecule microarray, Alexa647-labelled CAII, profiling panel (AID 1122); details: CAII-A647 binding fluorescence, higher = more signal
[16] = COS7 lysate on small-molecule microarray, probe aHis, 635 nm (AID 1123); details: COS7 cell lysate, fluorescence, higher = more signal;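 also: z-score combines 667nm fluorescence intensity with signal-to-noise per printed compound spot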
[17] = probe aLAP1 signal on lysate-treated microarray – cell lysate, small-molecule microarray, COS7 lysate, primary screen (AID 1124); details: probe aLAP1, fluorescence, higher = more signal;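 also: lysate comes from COS7 cells expressing LAP1 and is applied at 0.3 µg/mL; score merges spot fluorescence near 667 nm with signal-to-noise over triplicate slides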
[18] = tested on: Sam68 (KHDRBS1); test: compounds binding KHDRBS1 protein – biochemical, small-molecule microarray, 635 nm fluorescence, primary screen (AID 1125); details: higher = more signal;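 also: score merges 667 nm channel intensity with signal to noise over triplicate slides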
[19] = tested on: Chordin-like protein 2 (CHRDL2); test: compounds binding chordin-like 2 – biochemical, small-molecule microarray, 635 nm fluorescence, primary screen (AID 1126); details: fluorescence 635 nm, higher = more signal;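 also: printed compound slides probed with Chrdl2 protein at 4 µg/mL for 1 h at 4 C; score merges 667 nm emission intensity with signal to noise over three replicate slides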
[20] = molecular target: Concanavalin-A (Canavalia ensiformis) (UniProt P02866); test: compounds binding concanavalin A lectin – biochemical, small-molecule microarray, Alexa647 label, 635 nm, artefact control for SMM control protein annotation, primary screen (AID 1127); details: ConA-A647 binding fluorescence, higher = more signal;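 also: z combines 667 nm emission intensity with signal-to-noise across three replicate slides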
Concanavalin-A (Canavalia ensiformis), sequence (P02866 whole entry, looked up): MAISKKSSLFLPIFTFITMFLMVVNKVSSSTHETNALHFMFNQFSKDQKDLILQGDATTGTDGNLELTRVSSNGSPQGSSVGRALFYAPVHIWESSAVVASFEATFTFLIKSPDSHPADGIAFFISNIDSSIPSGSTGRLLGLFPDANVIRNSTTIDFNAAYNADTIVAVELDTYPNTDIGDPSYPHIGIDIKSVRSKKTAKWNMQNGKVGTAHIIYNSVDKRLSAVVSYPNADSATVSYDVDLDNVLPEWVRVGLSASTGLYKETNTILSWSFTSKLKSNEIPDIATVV

| SMILES | composite z-score [1] | z-score [2] | composite z-score [3] | composite z-score [4] | composite z-score [5] | composite z-score [6] | composite z-score [7] | composite z-score [8] | composite z-score [9] | composite z-score [10] | composite z-score [11] | composite Z-score [12] | composite z-score [13] | composite z-score [14] | composite z-score [15] | composite z-score [16] | composite z-score [17] | composite z-score [18] | composite z-score [19] | composite z-score [20] |
| --- | --- | --- | --- | --- | --- | --- | --- | --- | --- | --- | --- | --- | --- | --- | --- | --- | --- | --- | --- | --- |
| C=CC1c2cc(O)c(OC)cc2CCN1Cc1ccc([N+](=O)[O-])o1 (stereo not given) | 0.0967 | 0.366 | -0.54 | 1.15 | 1.18 | 0.0306 | 0.13 | 0.57 | 1.82 | 0.899 | 0.576 | 0.402 (inactive) | 0.136 | -0.0708 | 0.847 | 2.05 | 1.1 | 0.358 | -0.807 | 0.103 |
| CC(C)C(=C=CC[C@@H](O)c1cccc(OCCO)c1)C[C@@H](O)COCc1ccccc1 | -0.83 | -0.0464 | 0.136 | 0.275 | 0.265 | -0.141 | 0.0469 | -0.298 | 0.0535 | 0.0211 | 0.15 | -1.39 (inactive) | -0.0708 | -0.0865 | 0.763 | 0.75 | 0.102 | -0.0876 | -0.456 | 0.346 |
| CN1C(=O)[C@@]2(Cc3ccccc3)N=C(c3ccc(OCCCO)cc3)O[C@H]2c2ccccc21 | 1.3 | -2.57 | 0.879 | 0.329 | 0.458 | -0.0495 | 0.0372 | 1.26 | 0.344 | 0.846 | 0.495 | 2.86 (inactive) | 0.0894 | -0.0226 | 0.603 | 2.68 | -0.233 | 1.19 | 0.882 | 1.11 |
| C=C(C)[C@@H]1CC=C(C(O)C2C=CC3C(=O)N(c4ccccc4)C(=O)C3N2Nc2ccc(C#N)cc2)CC1 (stereo not given in full) | 1.47 | -0.768 | 0.0506 | 1.75 | 0.424 | -0.0431 | 0.0469 | 1.5 | -0.243 | 1.92 | 0.971 | 0.0421 (inactive) | 0.217 | 0.0963 | 0.643 | 2.46 | 0.429 | 1.31 | 0.355 | 1.16 |
| O=C1N(CCS(=O)(=O)c2ccccc2)Cc2ccccc2[C@@H]2OC(c3ccc(OCCCO)cc3)=N[C@]12CCS(=O)(=O)c1ccccc1 | 1.48 | -0.0756 | 1.14 | 1.23 | -0.104 | 0.104 | 0.0898 | 0.445 | 1.72 | 0.821 | 0.0789 | 0.02 (inactive) | 0.128 | 0.123 | 0.628 | 2.98 | 0.638 | 1.31 | 1.15 | 1.11 |
| COCCOC(=O)N1C(=O)[C@@]2(c3cc(C#CCC(C(=O)OC)C(=O)OC)ccc31)[C@H](C(=O)NC[C@H](O)c1ccccc1)[C@H]1C(=O)O[C@H](c3ccccc3)[C@H](c3ccccc3)N1[C@@H]2c1ccc(OCCO)cc1 | 1.36 | -1.92 | 0.793 | 1.39 | -0.0628 | -0.0792 | 0.0141 | -0.367 | 0.314 | 0.973 | 0.45 | 1.02 (inactive) | 0.0899 | -0.099 | 0.521 | 1.66 | 0.257 | 1.3 | 1.13 | 1.14 |
